Laboratory results taken from PubChem BioAssay (EPA / NIEHS).
Active and inactive are the calls of the source. How the source made its calls: active means hit-call score of the fitted dose curve at least 0.9, where 1 is the maximum; inactive means score below 0.9.

Read-out: Bcl-2 (BID) gene, BID (gene 637)
Assay: LTEA_HepaRG_BID: Life Technologies and Expression Analysis (LTEA) Assay for Bcl-2 (BID) gene using HepaRG (AID 2283476)
Conditions: mRNA level, 48 h; actives raise or lower the signal
How it was run: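 Differentiated HepaRG cells in serum-free induction medium were exposed in duplicate for 48 h to eight half-log concentrations up to 100 uM in 0.5% DMSO. BID mRNA was quantified by qRT-PCR, normalized to ACTB, GAPDH and POLR2A.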

Chain of Caspase-3 (Homo sapiens) (P42574 whole entry, looked up): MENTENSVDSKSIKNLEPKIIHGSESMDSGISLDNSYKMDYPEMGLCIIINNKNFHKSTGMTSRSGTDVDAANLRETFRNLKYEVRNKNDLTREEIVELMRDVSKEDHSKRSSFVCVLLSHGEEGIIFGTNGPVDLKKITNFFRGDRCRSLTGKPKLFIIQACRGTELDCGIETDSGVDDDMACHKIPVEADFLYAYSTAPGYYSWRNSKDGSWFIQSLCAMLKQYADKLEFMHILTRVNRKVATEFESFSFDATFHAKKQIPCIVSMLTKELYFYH

SMILES	outcome	AC50
OCC1CO1 (stereo not given)	inactive	–
CCC1(c2ccccc2)C(=O)N=C(O)NC1=O (stereo not given)	inactive	–
CCOC(=O)c1ccccc1C(=O)OCC	inactive	–
Cc1ccc(N)cc1N	inactive	–
Nc1ccc(Cl)cc1	inactive	–
O=P(Oc1ccccc1)(Oc1ccccc1)Oc1ccccc1	inactive	–
CCCCCCCc1ccc(O)cc1	inactive	–
CCN(CC)c1ccccc1	inactive	–
c1ccc2c(c1)Nc1ccccc1S2	inactive	–
O=P1(N(CCCl)CCCl)NCCCO1 (stereo not given)	inactive	–
Cc1ccc(O)cc1C	inactive	–
Nc1cc2c3c(c1)C(c1ccccc1)=N[C@@H](NC(=O)c1cccnc1)C(=O)N3CC2	inactive	–
CCCN(CCC)c1c([N+](=O)[O-])cc(C(C)C)cc1[N+](=O)[O-]	–	0.119 µM (active)
O=C(O)C1C(C(=O)O)C2(Cl)C(Cl)=C(Cl)C1(Cl)C2(Cl)Cl (stereo not given)	inactive	–
O=[N+]([O-])c1ccccc1	inactive	–
CCC(C)(C)c1ccc(O)cc1	inactive	–
CC(Cl)(Cl)C(=O)O	inactive	–
CC(C)(C)c1ccc(O)cc1	inactive	–
Nc1ccc2ccccc2c1	inactive	–
CCCCN(CCCC)N=O	inactive	–
COCCOCCO	inactive	–
O=C(O)C(Cl)Cl	inactive	–

Read-out: Caspase-3 (Homo sapiens) (UniProt P42574)
Assay: LTEA_HepaRG_CASP3: Life Technologies and Expression Analysis (LTEA) Assay for cysteine-aspartic acid protease (CASP3) using HepaRG (AID 2283477)
Conditions: mRNA level, 48 h; actives raise or lower the signal
How it was run: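 Read-out is CASP3 mRNA level by TaqMan qRT-PCR in human HepaRG cells after 48 h chemical exposure. Eight half-log concentrations topping at 100 uM were tested in 0.5% DMSO; gain or loss was fitted relative to DMSO.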

SMILES	outcome
OCC1CO1 (stereo not given)	inactive
CCC1(c2ccccc2)C(=O)N=C(O)NC1=O (stereo not given)	inactive
CCOC(=O)c1ccccc1C(=O)OCC	inactive
Cc1ccc(N)cc1N	inactive
Nc1ccc(Cl)cc1	inactive
O=P(Oc1ccccc1)(Oc1ccccc1)Oc1ccccc1	inactive
CCCCCCCc1ccc(O)cc1	inactive
CCN(CC)c1ccccc1	inactive
c1ccc2c(c1)Nc1ccccc1S2	inactive
O=P1(N(CCCl)CCCl)NCCCO1 (stereo not given)	inactive
Cc1ccc(O)cc1C	inactive
Nc1cc2c3c(c1)C(c1ccccc1)=N[C@@H](NC(=O)c1cccnc1)C(=O)N3CC2	inactive
CCCN(CCC)c1c([N+](=O)[O-])cc(C(C)C)cc1[N+](=O)[O-]	inactive
O=C(O)C1C(C(=O)O)C2(Cl)C(Cl)=C(Cl)C1(Cl)C2(Cl)Cl (stereo not given)	inactive
O=[N+]([O-])c1ccccc1	inactive
CCC(C)(C)c1ccc(O)cc1	inactive
CC(Cl)(Cl)C(=O)O	inactive
CC(C)(C)c1ccc(O)cc1	inactive
Nc1ccc2ccccc2c1	inactive
CCCCN(CCCC)N=O	inactive
COCCOCCO	inactive
O=C(O)C(Cl)Cl	inactive

Read-out: Cytochrome P450 (CYP24A1), CYP24A1 (gene 1591)
Assay: LTEA_HepaRG_CYP24A1: Life Technologies and Expression Analysis (LTEA) Assay for Cytochrome P450 (CYP24A1) using HepaRG (AID 2283478)
Conditions: mRNA level, 48 h; actives raise or lower the signal
How it was run: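 HepaRG, 48 h chemical exposure, 8-pt half-log CRC from 100 uM, 0.5% DMSO vehicle, duplicates. Endpoint: CYP24A1 mRNA by Fluidigm TaqMan qRT-PCR, normalized ACTB/GAPDH/POLR2A; gain/loss fit vs DMSO.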

SMILES	outcome
OCC1CO1 (stereo not given)	inactive
CCC1(c2ccccc2)C(=O)N=C(O)NC1=O (stereo not given)	inactive
CCOC(=O)c1ccccc1C(=O)OCC	inactive
Cc1ccc(N)cc1N	inactive
Nc1ccc(Cl)cc1	inactive
O=P(Oc1ccccc1)(Oc1ccccc1)Oc1ccccc1	inactive
CCCCCCCc1ccc(O)cc1	inactive
CCN(CC)c1ccccc1	inactive
c1ccc2c(c1)Nc1ccccc1S2	inactive
O=P1(N(CCCl)CCCl)NCCCO1 (stereo not given)	inactive
Nc1cc2c3c(c1)C(c1ccccc1)=N[C@@H](NC(=O)c1cccnc1)C(=O)N3CC2	inactive
CCCN(CCC)c1c([N+](=O)[O-])cc(C(C)C)cc1[N+](=O)[O-]	inactive
O=C(O)C1C(C(=O)O)C2(Cl)C(Cl)=C(Cl)C1(Cl)C2(Cl)Cl (stereo not given)	inactive
O=[N+]([O-])c1ccccc1	inactive
CCC(C)(C)c1ccc(O)cc1	inactive
Nc1ccc2ccccc2c1	inactive
CCCCN(CCCC)N=O	inactive
COCCOCCO	inactive
O=C(O)C(Cl)Cl	inactive

Read-out: Cytochrome P450 (CYP1A2), CYP1A2 (gene 1544)
Assay: LTEA_HepaRG_CYP1A2: Life Technologies and Expression Analysis (LTEA) Assay for Cytochrome P450 (CYP1A2) using HepaRG (AID 2283479)
Conditions: mRNA level, 48 h; actives raise or lower the signal
How it was run: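 CYP1A2 transcript induction or loss, quantified by Fluidigm qRT-PCR against three housekeeping genes, was fitted bidirectionally against 0.5% DMSO controls. Human HepaRG cells received eight half-log concentrations from 100 uM over 48 h.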

SMILES	outcome	AC50
OCC1CO1 (stereo not given)	inactive	–
CCC1(c2ccccc2)C(=O)N=C(O)NC1=O (stereo not given)	inactive	–
CCOC(=O)c1ccccc1C(=O)OCC	–	83 µM (active)
Cc1ccc(N)cc1N	–	21.5 µM (active)
Nc1ccc(Cl)cc1	–	33.4 µM (active)
O=P(Oc1ccccc1)(Oc1ccccc1)Oc1ccccc1	–	27.4 µM (active)
CCCCCCCc1ccc(O)cc1	inactive	–
CCN(CC)c1ccccc1	–	39 µM (active)
c1ccc2c(c1)Nc1ccccc1S2	–	82.8 µM (active)
O=P1(N(CCCl)CCCl)NCCCO1 (stereo not given)	inactive	–
Nc1cc2c3c(c1)C(c1ccccc1)=N[C@@H](NC(=O)c1cccnc1)C(=O)N3CC2	–	50 µM (active)
CCCN(CCC)c1c([N+](=O)[O-])cc(C(C)C)cc1[N+](=O)[O-]	–	27.3 µM (active)
O=C(O)C1C(C(=O)O)C2(Cl)C(Cl)=C(Cl)C1(Cl)C2(Cl)Cl (stereo not given)	inactive	–
O=[N+]([O-])c1ccccc1	inactive	–
CCC(C)(C)c1ccc(O)cc1	inactive	–
CC(Cl)(Cl)C(=O)O	inactive	–
Nc1ccc2ccccc2c1	–	33.1 µM (active)
CCCCN(CCCC)N=O	inactive	–
COCCOCCO	inactive	–
O=C(O)C(Cl)Cl	inactive	–

Read-out: cysteine-aspartic acid protease (CASP8), CASP8 (gene 841)
Assay: LTEA_HepaRG_CASP8: Life Technologies and Expression Analysis (LTEA) Assay for cysteine-aspartic acid protease (CASP8) using HepaRG (AID 2283480)
Conditions: mRNA level, 48 h; actives raise or lower the signal
How it was run: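 Differentiated human HepaRG cells, plated 48 h then switched to serum-free induction medium, were exposed in duplicate for 48 h to 8 half-log concentrations up to 100 uM in 0.5% DMSO. CASP8 mRNA was quantified by qRT-PCR, normalized to ACTB/GAPDH/POLR2A.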

SMILES	outcome
OCC1CO1 (stereo not given)	inactive
CCC1(c2ccccc2)C(=O)N=C(O)NC1=O (stereo not given)	inactive
CCOC(=O)c1ccccc1C(=O)OCC	inactive
Cc1ccc(N)cc1N	inactive
Nc1ccc(Cl)cc1	inactive
O=P(Oc1ccccc1)(Oc1ccccc1)Oc1ccccc1	inactive
CCCCCCCc1ccc(O)cc1	inactive
CCN(CC)c1ccccc1	inactive
c1ccc2c(c1)Nc1ccccc1S2	inactive
O=P1(N(CCCl)CCCl)NCCCO1 (stereo not given)	inactive
Cc1ccc(O)cc1C	inactive
Nc1cc2c3c(c1)C(c1ccccc1)=N[C@@H](NC(=O)c1cccnc1)C(=O)N3CC2	inactive
CCCN(CCC)c1c([N+](=O)[O-])cc(C(C)C)cc1[N+](=O)[O-]	inactive
O=C(O)C1C(C(=O)O)C2(Cl)C(Cl)=C(Cl)C1(Cl)C2(Cl)Cl (stereo not given)	inactive
O=[N+]([O-])c1ccccc1	inactive
CCC(C)(C)c1ccc(O)cc1	inactive
CC(Cl)(Cl)C(=O)O	inactive
CC(C)(C)c1ccc(O)cc1	inactive
Nc1ccc2ccccc2c1	inactive
CCCCN(CCCC)N=O	inactive
COCCOCCO	inactive
O=C(O)C(Cl)Cl	inactive
